Experimental data published in PubChem BioAssay (EPA / NIEHS).
Activity calls are given as the source filed them. The calls were made as follows: active = hit-call score of the fitted dose curve at least 0.9, where 1 is the maximum; inactive = score below 0.9.

Key:
[1] = ATG_M_61_CIS: Attagene CIS-FACTORIAL HepG2 Assay for M61 Transcription Factor (Internal Marker) (AID 2282937); conditions: HepG2 Attagene CIS-FACTORIAL M61 internal marker reporter; actives raise or lower the signal
Summary of the method: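 Cells were transfected with reporter units under cis-regulatory promoters, treated with chemicals for 24 h, then lysed for RNA. Reporter transcripts were quantified by RT-PCR and capillary electrophoresis, and activity was fitted bidirectionally against DMSO.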

[2] = ATG_EGR_CIS: Attagene CIS-FACTORIAL HepG2 Assay for human Early Growth Response 1 (EGR1) (AID 2282938); conditions: HepG2 Attagene CIS-FACTORIAL EGR reporter mRNA; actives raise or lower the signal
Summary of the method: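 Endogenous TF activity in HepG2 liver cells was gauged through cis-promoter reporter constructs transiently transfected. After 24 h dosing, reporter mRNA was quantified by RT-PCR and capillary electrophoresis, and curves fitted in both directions versus DMSO.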

[3] = ATG_M_19_CIS: Attagene CIS-FACTORIAL HepG2 Assay for M19 Transcription Factor (Internal Marker) (AID 2282939); conditions: HepG2 Attagene CIS-FACTORIAL M19 internal marker reporter; actives raise or lower the signal
Summary of the method: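 Internal marker readout, fitted in both directions against DMSO, from HepG2 cells carrying transfected cis-element reporter constructs; RT-PCR and capillary electrophoresis of reporter mRNA after 24 h exposure.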

[4] = ATG_Ets_CIS: Attagene CIS-FACTORIAL HepG2 Assay for human Erythroblast Transformation Specific (ETS) (AID 2282941); conditions: HepG2 ETS cis-reporter transcription, actives raise or lower the signal
Summary of the method: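 After transient cis-reporter transfection, HepG2 cells receive test chemical for 24 h. Reporter mRNA levels, measured by RT-PCR and capillary electrophoresis fluorescence, are analysed bidirectionally relative to the DMSO baseline.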

[5] = biological target: Hepatocyte nuclear factor 3-beta (Homo sapiens) (UniProt Q9Y261); test: ATG_FoxA2_CIS: Attagene CIS-FACTORIAL HepG2 Assay for human Forkhead box A2 (FOXA2) (AID 2282942); conditions: HepG2 cis-reporter transcription factor activity, 24 h; actives raise or lower the signal
Hepatocyte nuclear factor 3-beta (Homo sapiens), sequence (Q9Y261 whole entry, looked up): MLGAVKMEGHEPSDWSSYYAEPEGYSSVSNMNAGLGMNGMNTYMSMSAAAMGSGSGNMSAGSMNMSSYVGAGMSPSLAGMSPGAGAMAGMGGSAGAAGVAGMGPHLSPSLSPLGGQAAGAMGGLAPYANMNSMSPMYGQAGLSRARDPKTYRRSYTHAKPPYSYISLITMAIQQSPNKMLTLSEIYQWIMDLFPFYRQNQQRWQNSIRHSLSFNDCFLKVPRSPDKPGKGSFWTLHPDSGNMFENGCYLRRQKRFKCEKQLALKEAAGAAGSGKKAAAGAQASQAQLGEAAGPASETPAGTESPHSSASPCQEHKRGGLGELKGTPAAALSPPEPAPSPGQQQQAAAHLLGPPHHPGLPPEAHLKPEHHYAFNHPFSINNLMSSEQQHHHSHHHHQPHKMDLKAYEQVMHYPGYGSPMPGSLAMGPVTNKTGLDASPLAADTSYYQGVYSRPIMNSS
Summary of the method: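 Endogenous transcription factor activity was read in HepG2 cells carrying transiently transfected cis-promoter reporter units. After 24 h dosing, reporter mRNA was quantified by RT-PCR and capillary electrophoresis, and values fitted bidirectionally versus DMSO.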

[6] = ATG_FoxO_CIS: Attagene CIS-FACTORIAL HepG2 Assay for human Forkhead box O (FoxO) (AID 2282943); conditions: HepG2 Attagene cis-reporter, FoxO element, mRNA; actives raise or lower the signal
Summary of the method: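 HepG2, transient MRTU transfection (cis element, endogenous TFs). Dose 24 h. TriZol RNA → oligo(dT) RT → PCR → 6-FAM primer extension → HpaI cut → CE. Gain/loss vs DMSO.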

[7] = ATG_GATA_CIS: Attagene CIS-FACTORIAL HepG2 Assay for human GATA Binding Protein (AID 2282944); conditions: HepG2 GATA cis-element reporter, Attagene multiplex mRNA; actives raise or lower the signal
Summary of the method: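 Reporter transcripts from a GATA cis-regulated unit, among multiplexed reporters in transfected HepG2 cells, were measured by RT-PCR with capillary electrophoresis after 24 h dosing. Induction or loss scored relative to DMSO.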

[8] = ATG_GLI_CIS: Attagene CIS-FACTORIAL HepG2 Assay for human Zinc Finger Protein GLI1 (AID 2282945); conditions: HepG2, Attagene cis-factorial reporter mRNA, GLI element; actives raise or lower the signal
Summary of the method: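 Bidirectional curve fits relative to DMSO, using reporter mRNA levels from RT-PCR plus capillary electrophoresis. Cells were HepG2 transiently carrying cis-regulated reporter constructs, harvested 24 h after dosing.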

[9] = biological target: Bile acid receptor (Homo sapiens) (UniProt Q96RI1); test: ATG_IR1_CIS: Attagene CIS-FACTORIAL HepG2 Assay for human Nuclear Receptor Subfamily 1 Group H Member 4 (NR1H4), IR1 submotif (AID 2282946); conditions: IR1 reporter transcription, actives raise or lower the signal
Bile acid receptor (Homo sapiens), sequence (Q96RI1 whole entry, looked up, the tested form may be a part): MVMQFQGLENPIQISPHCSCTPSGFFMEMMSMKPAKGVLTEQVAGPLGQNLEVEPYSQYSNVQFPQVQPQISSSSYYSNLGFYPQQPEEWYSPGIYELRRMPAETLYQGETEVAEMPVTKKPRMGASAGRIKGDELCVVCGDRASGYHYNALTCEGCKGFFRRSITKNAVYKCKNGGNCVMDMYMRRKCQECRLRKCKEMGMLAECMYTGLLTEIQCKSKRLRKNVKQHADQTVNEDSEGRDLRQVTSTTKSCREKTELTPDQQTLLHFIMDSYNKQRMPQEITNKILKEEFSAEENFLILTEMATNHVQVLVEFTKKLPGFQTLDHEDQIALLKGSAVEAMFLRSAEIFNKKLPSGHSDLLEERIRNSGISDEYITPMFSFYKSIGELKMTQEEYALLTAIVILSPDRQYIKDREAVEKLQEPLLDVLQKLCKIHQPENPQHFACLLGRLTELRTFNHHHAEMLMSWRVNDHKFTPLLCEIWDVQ
Summary of the method: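 Cells (human HepG2) carry transiently transfected cis-promoter reporter transcription units. Compounds are incubated 24 h, total RNA is reverse-transcribed and amplified, and labelled fragments are resolved by capillary electrophoresis. Curves use DMSO as baseline.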

[10] = ATG_ISRE_CIS: Attagene CIS-FACTORIAL HepG2 Assay for human Interferon Regulatory Factor 1 (IRF1) binding to an Interferon-Stimulated Response Element (ISRE) (AID 2282948); conditions: HepG2 ISRE cis-reporter (Attagene), mRNA transcription readout; actives raise or lower the signal
Summary of the method: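 Quantitation relies on labelled RT-PCR fragments separated by capillary electrophoresis. Human HepG2 cells bearing cis-promoter reporter constructs were treated 24 h; DMSO served as baseline for bidirectional fitting.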

[11] = ATG_M_32_CIS: Attagene CIS-FACTORIAL HepG2 Assay for M32 Transcription Factor (Internal Marker) (AID 2282949); conditions: HepG2 Attagene cis-factorial M32 reporter, mRNA; actives raise or lower the signal;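 also: background control marker of the multiplexed CIS panel rather than a real target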
Summary of the method: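 HepG2 cells transiently transfected with multiplexed cis-regulated reporter units, dosed 24 h. Reporter mRNA quantified by RT-PCR, 6-FAM labelling, HpaI digestion and capillary electrophoresis; bidirectional fit vs DMSO.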

[12] = ATG_M_06_CIS: Attagene CIS-FACTORIAL HepG2 Assay for M06 Transcription Factor (Internal Marker) (AID 2282950); conditions: HepG2 Attagene CIS-FACTORIAL M06 internal marker reporter; actives raise or lower the signal
Summary of the method: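 Serves as a background control readout. Transfected HepG2 exposed to compounds for 24 h, then reporter transcripts quantified by fluorescent RT-PCR and capillary electrophoresis. Both directions fitted against DMSO baseline.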

[13] = biological target: Hypoxia-inducible factor 1-alpha (Homo sapiens) (UniProt Q16665); test: ATG_HIF1a_CIS: Attagene CIS-FACTORIAL HepG2 Assay for human Hypoxia Inducible Factor 1 (HIF1A) (AID 2282951); conditions: HepG2 Attagene cis-factorial HIF1a reporter transcription; actives raise or lower the signal
Hypoxia-inducible factor 1-alpha (Homo sapiens), sequence (Q16665 whole entry, looked up): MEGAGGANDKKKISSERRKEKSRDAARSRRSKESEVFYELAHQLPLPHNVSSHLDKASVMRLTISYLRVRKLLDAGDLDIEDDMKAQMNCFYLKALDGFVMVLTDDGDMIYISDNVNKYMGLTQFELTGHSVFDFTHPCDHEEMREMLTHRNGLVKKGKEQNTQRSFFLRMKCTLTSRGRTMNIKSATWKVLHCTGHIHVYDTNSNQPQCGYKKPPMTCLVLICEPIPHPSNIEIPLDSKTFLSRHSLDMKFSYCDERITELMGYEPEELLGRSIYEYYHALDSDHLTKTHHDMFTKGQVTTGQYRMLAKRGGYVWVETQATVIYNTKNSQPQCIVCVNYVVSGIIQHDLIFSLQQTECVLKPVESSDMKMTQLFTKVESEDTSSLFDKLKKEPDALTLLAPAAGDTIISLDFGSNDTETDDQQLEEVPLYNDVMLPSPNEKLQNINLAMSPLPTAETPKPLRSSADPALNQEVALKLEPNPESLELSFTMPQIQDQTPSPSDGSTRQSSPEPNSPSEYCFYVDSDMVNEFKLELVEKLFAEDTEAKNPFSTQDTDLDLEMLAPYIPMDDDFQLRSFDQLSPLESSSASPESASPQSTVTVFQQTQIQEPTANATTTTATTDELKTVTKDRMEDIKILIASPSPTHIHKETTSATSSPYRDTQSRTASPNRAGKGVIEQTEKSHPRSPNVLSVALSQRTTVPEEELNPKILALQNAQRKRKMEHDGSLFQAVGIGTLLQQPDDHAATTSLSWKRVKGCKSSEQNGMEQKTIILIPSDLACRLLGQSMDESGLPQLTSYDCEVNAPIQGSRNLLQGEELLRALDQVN
Summary of the method: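 Measures endogenous transcription-factor activity through cis-regulated reporter mRNA in HepG2. Cells dosed 24 h; transcripts quantified by RT-PCR with 6-FAM-labelled products separated by capillary electrophoresis; DMSO serves as negative control.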

[14] = biological target: Heat shock factor protein 1 (Homo sapiens) (UniProt Q00613); test: ATG_HSE_CIS: Attagene CIS-FACTORIAL HepG2 Assay for human Heat Shock Transcription Factor 1 (HSE) (AID 2282953); conditions: HepG2 HSE cis-reporter, Attagene RNA transcription; actives raise or lower the signal
Heat shock factor protein 1 (Homo sapiens), sequence (Q00613 whole entry, looked up): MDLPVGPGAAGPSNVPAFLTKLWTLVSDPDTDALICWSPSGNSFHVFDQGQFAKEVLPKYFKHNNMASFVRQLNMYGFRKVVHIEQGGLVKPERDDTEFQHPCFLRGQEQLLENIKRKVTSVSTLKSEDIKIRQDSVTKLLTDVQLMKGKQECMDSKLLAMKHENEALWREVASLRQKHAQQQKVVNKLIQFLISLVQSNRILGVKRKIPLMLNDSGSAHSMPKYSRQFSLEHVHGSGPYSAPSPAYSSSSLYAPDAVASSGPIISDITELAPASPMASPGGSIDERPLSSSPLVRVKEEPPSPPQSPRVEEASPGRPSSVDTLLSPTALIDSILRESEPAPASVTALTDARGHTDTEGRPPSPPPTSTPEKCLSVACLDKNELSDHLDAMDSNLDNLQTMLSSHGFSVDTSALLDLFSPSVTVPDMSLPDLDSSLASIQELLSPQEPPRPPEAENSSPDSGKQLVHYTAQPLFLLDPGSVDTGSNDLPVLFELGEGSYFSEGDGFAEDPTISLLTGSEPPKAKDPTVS
Summary of the method: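 Endogenous transcription factor activity in transiently transfected HepG2, read as reporter mRNA by RT-PCR with fluorescent capillary electrophoresis after 24 h. Gain or loss of signal fitted versus DMSO baseline.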

[15] = ATG_MRE_CIS: Attagene CIS-FACTORIAL HepG2 Assay for human Metal Responsive Element (MRE) (AID 2282954); conditions: HepG2 MRE cis-reporter transcription, Attagene multiplex; actives raise or lower the signal
Summary of the method: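 Transient MRTU transfection of HepG2 (FuGene 6); 24 h dosing; total RNA → oligo(dT) RT, PCR, 6-FAM primer extension, HpaI cut, CE. Bidirectional fit vs DMSO.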

[16] = ATG_PBREM_CIS: Attagene CIS-FACTORIAL HepG2 Assay for human Phenobarbital-responsive Enhancer Module (PBREM) (AID 2282955); conditions: HepG2 PBREM cis-reporter, Attagene multiplexed transcription; actives raise or lower the signal
Summary of the method: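 Fluorescence of labelled reporter cDNA fragments, resolved by capillary electrophoresis, gives mRNA induction in transfected HepG2 cells treated for 24 h; DMSO serves as negative control and baseline.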

[17] = biological target: Hepatocyte nuclear factor 6 (Homo sapiens) (UniProt Q9UBC0); test: ATG_HNF6_CIS: Attagene CIS-FACTORIAL HepG2 Assay for human Hepatocyte Nuclear Factor 6 (HNF6) (AID 2282952); conditions: HepG2 Attagene cis-factorial HNF6 reporter transcription; actives raise or lower the signal
Hepatocyte nuclear factor 6 (Homo sapiens), sequence (Q9UBC0 whole entry, looked up): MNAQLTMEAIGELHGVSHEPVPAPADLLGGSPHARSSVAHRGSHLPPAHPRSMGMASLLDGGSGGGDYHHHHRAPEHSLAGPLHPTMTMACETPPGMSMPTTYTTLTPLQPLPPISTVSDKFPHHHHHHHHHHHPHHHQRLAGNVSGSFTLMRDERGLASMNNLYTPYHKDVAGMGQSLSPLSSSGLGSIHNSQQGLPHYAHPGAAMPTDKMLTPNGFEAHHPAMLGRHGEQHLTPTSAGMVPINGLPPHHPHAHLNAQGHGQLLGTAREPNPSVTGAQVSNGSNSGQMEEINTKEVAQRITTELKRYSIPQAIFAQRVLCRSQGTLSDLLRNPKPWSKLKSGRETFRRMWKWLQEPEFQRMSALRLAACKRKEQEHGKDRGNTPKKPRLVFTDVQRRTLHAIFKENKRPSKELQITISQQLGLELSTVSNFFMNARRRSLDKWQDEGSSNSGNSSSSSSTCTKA
Summary of the method: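 HepG2, transient MRTU transfection (cis promoters); 24 h chemical exposure; total RNA → oligo(dT) RT → PCR → 6-FAM labelling → HpaI cut → CE; bidirectional fit vs DMSO.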

[18] = ATG_GRE_CIS: Attagene CIS-FACTORIAL HepG2 Assay for human Glucocorticoid Response Elements (GRE) (AID 2282947); conditions: HepG2 GRE cis-reporter, Attagene multiplex mRNA; actives raise or lower the signal
Summary of the method: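 Transient MRTU transfection of human HepG2 liver cells; cis-regulated reporters report endogenous factors. 24 h dosing → RNA isolation → RT-PCR → 6-FAM primer extension → HpaI cut → CE fragment analysis. Bidirectional fit, DMSO negative control.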

[19] = ATG_ERE_CIS: Attagene CIS-FACTORIAL HepG2 Assay for Estrogen Response Element (ERE) (AID 2282940); conditions: HepG2 ERE cis-reporter, Attagene RNA transcript; actives raise or lower the signal
Summary of the method: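 After 24 h compound treatment, RNA from transfected HepG2 cells was reverse-transcribed, reporter cDNA PCR-amplified, FAM-labelled, HpaI-cut and resolved by capillary electrophoresis. ERE-driven cis reporter transcripts reflect endogenous factors; gain or loss scored against DMSO.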

Measured: AC50

CCCCCCCCCC(=O)OC
inactive: [1] | [2] | [3] | [4] | [5] | [6] | [7] | [8] | [9] | [10] | [11] | [12] | [13] | [14] | [15] | [16]

OCCOCCN1CCN(C2=Nc3ccccc3Sc3ccccc32)CC1
active: [10] 152 µM | [15] 71.7 µM
inactive: [1] | [2] | [3] | [4] | [5] | [7] | [8] | [9] | [11] | [12] | [13] | [17] | [14]

C[C@H](CCC(=O)NCC(=O)O)[C@H]1CC[C@H]2[C@@H]3[C@H](O)C[C@@H]4C[C@H](O)CC[C@]4(C)[C@H]3C[C@H](O)[C@]12C
inactive: [1] | [2] | [3] | [4] | [5] | [6] | [7] | [8] | [9] | [18] | [10] | [11] | [12] | [14] | [15]

Cc1ncc([N+](=O)[O-])n1CCO
inactive: [1] | [2] | [3] | [19] | [4] | [5] | [6] | [7] | [8] | [10] | [11] | [12] | [17] | [14] | [15] | [16]

C=C1CC[C@H](O)C/C1=C/C=C1\CCC[C@]2(C)[C@@H]([C@H](C)/C=C/[C@H](C)C(C)C)CC[C@@H]12
inactive: [1] | [2] | [3] | [4] | [5] | [6] | [7] | [8] | [9] | [18] | [10] | [11] | [12] | [17] | [14] | [15] | [16]

C[C@H]1C[C@@H](O)CC(C)(C)C1
inactive: [2] | [3] | [4] | [5] | [6] | [7] | [8] | [9] | [18] | [10] | [11] | [12] | [13] | [17] | [15] | [16]

CC1=NN(c2ccc(S(=O)(=O)O)cc2)C(=O)C1
inactive: [1] | [2] | [3] | [4] | [5] | [6] | [7] | [18] | [10] | [11] | [12] | [13] | [17] | [14] | [15] | [16]

CC(=O)c1c(C)c([N+](=O)[O-])c(C(C)(C)C)c([N+](=O)[O-])c1C
active: [15] 11.5 µM
inactive: [1] | [2] | [3] | [4] | [5] | [6] | [7] | [8] | [9] | [18] | [10] | [11] | [12] | [13] | [17] | [14] | [16]
